# The list is not random: actives were taken first. Their share in the collection is about 6%.
# D1 antagonist – Antagonist of Human D 1 Dopamine Receptor: qHTS; HEK293 TREx D1 cells, calcium flux, dopamine EC80; active compounds read low; activity change, negative = inhibition, % at 10 µM; 3.2% of 360,000 active; AID 504652, 2011; in the data active = activity change below about -30%; also: % is scaled to controls: 0 for no effect and ±100 for the full control effect
# Target sequence (P21728 whole entry, looked up): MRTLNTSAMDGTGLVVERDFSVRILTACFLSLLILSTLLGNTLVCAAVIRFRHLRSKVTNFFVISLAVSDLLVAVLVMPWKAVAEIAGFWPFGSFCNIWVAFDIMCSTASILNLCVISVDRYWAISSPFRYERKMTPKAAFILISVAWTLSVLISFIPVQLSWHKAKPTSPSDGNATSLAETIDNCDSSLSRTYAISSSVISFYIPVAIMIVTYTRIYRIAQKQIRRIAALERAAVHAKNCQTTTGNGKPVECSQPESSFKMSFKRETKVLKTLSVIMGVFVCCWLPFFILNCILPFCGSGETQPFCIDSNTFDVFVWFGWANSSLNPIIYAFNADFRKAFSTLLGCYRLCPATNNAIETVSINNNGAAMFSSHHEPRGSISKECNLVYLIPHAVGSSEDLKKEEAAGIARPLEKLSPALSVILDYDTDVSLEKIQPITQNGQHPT
#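 Calcium flux readout: force-coupled, inducible Hek293 Trex D1 line, cells induced overnight at 30 C with tetracycline, dye-loaded 30–90 min at RT. Antagonism scored against EC80 dopamine challenge given 180 s after compound.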
# D1 ag – Allosteric Agonists of the Human D1 Dopamine Receptor: qHTS; D(1A) dopamine receptor (Homo sapiens), P21728; HEK293 T-REx D1 cells, calcium flux, agonist mode; activation, % at 2 µM; 1% of 360,000 active; in the data active = activation above about 30%; also: 0% is about no effect
#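 Agonism was scored from calcium flux recorded over 180 s (1 read/s) after pintool compound addition, following a 10-cycle baseline. Cells were inducible force-coupled HEK293 TREx D1, plated overnight at 30 C and loaded with no-wash calcium dye.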
# D1 PAM – Potentiators of Human D1 Dopamine Receptor: qHTS. D(1A) dopamine receptor (Homo sapiens), P21728. HEK293 TREx D1 cells, calcium flux, dopamine EC20 potentiation. potentiation, % at 10 µM. 0.036% of 360,000 active; in the data active = potentiation above about 30%; also: 0% is about no effect
# D3 antag – qHTS of D3 Dopamine Receptor Antagonist: qHTS | D(3) dopamine receptor (Homo sapiens), P35462 | D3R cells, DiscoveRx beta-arrestin luminescence, antagonist mode; active compounds read low | max response, negative = inhibition, % | 2.5% of 360,000 active | AID 652054, 2013; in the data active = max response below about -50%; inconclusive = no clear call, values can overlap the other calls; also: % is scaled to controls: 0 for no effect and ±100 for the full control effect
#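 Cells plated overnight at 1500 cells/well, then exposed to library compounds with dopamine controls for 90 minutes at 37 degrees C. DiscoveRx reagent added for 30–60 minutes at room temperature; luminescence read, quantitative HTS format.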
# DRD3 agonist – qHTS of D3 Dopamine Receptor Agonist: qHTS; D(3) dopamine receptor (Homo sapiens), P35462; D3R DiscoveRx beta-arrestin cells, luminescence, 90 min; max activation, %; 0.58% of 410,000 active; AID 652048, 2013; in the data active = max activation above about 30%; also: 0% is about no effect
#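 Cells at 1500/well, incubated overnight, then treated with pinned compounds (dopamine as control) for 90 min at 37 degrees C. DiscoveRx reagent added for 30 - 60 minutes at room temperature; luminescence read.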
# * marks the source's active call; other numbers are inactive results; ? = inconclusive; / = no result shown; ! = not active in a repeat.
SMILES,D1 antagonist,D1 ag,D1 PAM,D3 antag,DRD3 agonist
CN1CCN(C(=O)C[C@H]2C[C@H]3c4cc(NC(=O)NC5CCCCC5)ccc4O[C@H]3[C@@H](CO)O2)CC1,/,/,/,-1,1
CN1c2ccsc2C(O)=C(C(=S)Nc2ccccc2)S1(=O)=O,/,-1,-2,-72*,1
COc1ccc(NC(=O)Nc2cccc(OC)c2)cc1,/,/,/,10,-6
c1ccc2c(NCCc3c[nH]c4ccccc34)c3ccccc3nc2c1,-26,7,-11,?,-2
Cc1ccc(S(=O)(=O)CS(=O)(=O)c2ccc(C)cc2)cc1,/,/,/,3,-8
Cc1sc2nc[nH]c(=O)c2c1-c1ccc(F)cc1,2,12,-5,0,0
COC(=O)C(CCSC)NC(=O)Cn1ncc2c([nH]c3ccccc32)c1=O (stereo not drawn),-10,1,-1,/,4
CCN(CCNS(=O)(=O)c1ccc2c(c1)oc(=O)n2C)c1ccccc1,-31*,4,-7,18,3
CC(=O)Nc1cc([N+](=O)[O-])ccc1OCc1ccccc1,/,/,/,1,4
O=C(c1ccc(F)cc1)N1CCCC(c2nc(-c3ccncc3)no2)C1 (stereo not drawn),14,12,-2,16,7
O=C(Nc1ccc(F)cc1)Nc1ccc([N+](=O)[O-])cn1,9,2,7,-11,-4
CCCCC(CC)CNC(=O)CCS(=O)(=O)c1cccc2nonc12 (stereo not drawn),-56*,3,-2,19,5
CC(=O)c1ccc(OC2(C)CCN(Cc3csc4ccccc34)C2)cc1 (stereo not drawn),/,/,/,-53*,-10
COc1cc(C(=O)Nc2ccccc2N2CCN(S(C)(=O)=O)CC2)cc(OC)c1OC,10,2,2,3,3
CCN(CC)CCNC(=O)c1ccc(Sc2ccc(C)cc2)c(NC(C)=O)c1,-1,1,-4,-88*,-16
COc1ccc(C(CNC(=O)CCNS(=O)(=O)c2ccc(Br)cc2)N2CCCC2)cc1 (stereo not drawn),-63*,48*,-8,-50*,-34
COc1ccc(OC)c(Nc2ncnc3c2cnn3-c2cccc(Cl)c2)c1,11,-2,0,/,-8
O=C(COC(=O)c1ccc([N+](=O)[O-])s1)Nc1ccc(F)cc1,-38*,4,-3,-8,3
CN(CC1COCCO1)C(=O)c1cc(COc2c(F)cccc2F)on1 (stereo not drawn),9,2,0,-29,-7
CCc1nnc(SCC(=O)Nc2ccccc2)n1CC1CCCO1 (stereo not drawn),6,5,9,-24,-7
O=C(Nc1cccnc1)c1cc(-c2cccs2)on1,7,1,-2,-61*,-23
Cc1ccc2nc(/C(C#N)=C/c3cn[nH]c3-c3ccc(F)cc3)[nH]c2c1,-45*,1,-1,33,-14
O=C(NCc1ccc(Cl)cc1)c1ccc(CSCc2cccc(Cl)c2)o1,-16,39*,-4,/,6
Cc1c(NS(=O)(=O)c2ccc(C(=O)NCc3ccc(F)cc3)cc2)c(=O)n(-c2ccccc2)n1C,-36*,0,-9,0,3
COc1ccc(-c2cc(C(F)(F)F)nc(NCc3ccccc3)n2)cc1OC,7,1,0,/,11
SMILES,D1 antagonist,D1 ag,D1 PAM,D3 antag,DRD3 agonist
O=C1/C(=C/c2ccccc2Cl)SC(=S)N1CCCC(=O)N(CCO)c1ccccc1,-4,3,1,-2,2
Cc1ccc(OCC(=O)Nc2ccc3c(c2)nc(CCN2CCC(C)CC2)n3C)cc1,14,2,-5,-54*,-16
CCOc1ccc(C(=O)c2oc3ccccc3c2NC(=O)Cc2coc3cc(C)cc(C)c23)cc1,-16,3,0,/,-8
O=C(NCc1cccs1)c1ccc(N2CCCC2=O)cc1,5,2,0,-8,-3
O=C(CN1C(=O)COc2ccccc21)NCCCN1CCOCC1,-27,1,-2,-6,2
O=C(Nc1ccc(Oc2ccccc2)cc1)c1ccc2sc([C@H]3C[C@H](O)[C@@H](CO)O3)nc2c1,/,/,/,98,4
CC(O)(c1cccc(F)c1)c1nc(-c2ccoc2)cs1 (stereo not drawn),/,/,/,2,-2
CCCCc1ccc(S(=O)(=O)N2CCN(C(=O)c3ccco3)CC2)cc1,-31*,9,-4,-27,-1
O=C(CC(=O)Nc1ccccc1[N+](=O)[O-])Nc1ccccc1[N+](=O)[O-],-34*,11,-7,-64*,-10
COC(=O)c1ccc(S(=O)(=O)NC(C)(C)C)n1C,-37*,2,1,-4,10
COc1ccc(N2C3=[N+](CC2(C)O)c2ccccc2CC3)cc1 (stereo not drawn),-89*,3,-2,-25,-65
Cc1cc2c(s1)c1cnn(Cc3ccc(Cl)c(Cl)c3)c(=O)c1n2C,-10,1,-6,/,/
COc1cc(OC)c(OC)cc1CN(C)CC1CCCN(CCc2ccccc2F)C1 (stereo not drawn),-22,2,-4,-51*,-3
NNc1nc(-c2ccccc2Cl)nc2ccccc12,-7,1,-2,-92*,-10
CN1CCc2ccccc2Cc2[nH]c3ccccc3c2CC1,-107*,-1,-7,-110*,-54
O=C(N/N=C/c1sc2ccccc2c1O)c1cccc2ccccc12,1,31*,0,0,-23
O=C(Nc1nnc(SCc2ccc(F)cc2)s1)c1ccc2ncsc2c1,-17,6,-1,11,7
CCCCC(c1nnnn1CCOC)N1CCN(C(=O)c2ccco2)CC1 (stereo not drawn),-3,5,-1,3,0
CC1CCN(CCCCOc2ccc(C(C)(C)C)cc2)CC1,-4,41*,-7,-88*,-20
OC1c2cc(Cl)ccc2-c2c(Cl)cc(Cl)cc21 (stereo not drawn),/,/,/,8,3
CCC(=O)Nc1cccc(NC(=S)NC(=O)c2ccc(Cl)cc2Cl)c1,0,0,-8,-7,3
O=C(CCCN1C(=O)CCC1=O)Nc1ccccc1F,13,2,-6,14,-11
COc1ccc(NC(=O)CN2CCc3ccccc3C2)cc1,/,/,/,-80*,-5
CC(C)(C)c1ccc(OCCCCCCN2CCNCC2)cc1,/,/,/,-14,-13

# Screens deposited in PubChem BioAssay by National Center for Advancing Translational Sciences (NCATS).
